This note sets out measurements from PubChem BioAssay (Tox21).

Values without a mark were called inactive. Results filed as inconclusive are left out. The source made the active and inactive calls. The call rests on the fitted dose curve; in most records, active means well fitted curve in the direction sought with a large enough effect in the repeat runs; inconclusive means weak or mixed curves; inactive means no such curve, though single readings can be large; an effect the other way counts as inactive or inconclusive.

Assay [1] is described as follows: A CellTox Green Cytotoxicity Assay to monitor cytotoxicity in HEK293 cells - 32 hour (AID 1224881). Further: nearly all actives have a fitted effect of over 40% in size. The gist of the method:
(§1)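 Homogeneous no-lysis format: HEK293 cell suspension mixed with CellTox Green reagent, seeded, incubated 5 h at 37 C/5% CO2, then dosed by pintool with compound in DMSO.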

A short description of assay [2]: A CellTox Green Cytotoxicity Assay to monitor cytotoxicity in HepG2 cells - 0 hour (AID 1224882). Further: nearly all actives have a fitted effect of over 35% in size. The method in brief: (§2)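 Fluorescent DNA-binding dye, 600 HepG2 cells/well, 5 h preincubation then compound in DMSO; same plates read at 0–40 h, 37 C.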
The nature of assay [3]: A CellTox Green Cytotoxicity Assay to monitor cytotoxicity in HepG2 cells - 32 hour (AID 1224883). Further: nearly all actives have a fitted effect of over 50% in size. Further: potency means the concentration at half of the fitted maximal effect. The gist of the method:
as §2

Assay [4] in a line: A CellTox Green Cytotoxicity Assay to monitor cytotoxicity in HEK293 cells - 8 hour (AID 1224884). Further: nearly all actives have a fitted effect of over 35% in size. The method in brief:
as §1

Assay [5] in a line: qHTS RealTime-Glo MT Cell Viability Assay in HepG2 cells - 16 hour (AID 1224885). Further: nearly all actives have a fitted effect of over 50% in size. The method in brief:
(§3)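 HepG2 cells (600/well) were dispensed with RealTime-Glo reagents, incubated 5 h at 37 °C, then treated with compounds in DMSO for up to 40 h. Nonlytic NanoLuc luminescence reflecting viable cells was read at each stated time point.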
For orientation: qHTS replaces the single test concentration by a dilution series.

The nature of assay [6]: qHTS RealTime-Glo MT Cell Viability Assay in HEK293 cells - 24 hour (AID 1224886). Further: top concentration of the series differs between compounds; nearly all actives have a fitted effect of over 50% in size. The gist of the method: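 HEK293 cells seeded with NanoLuc/prosubstrate reagent, rested 5 h at 37 C, then dosed and kept at 37 C up to 40 h. Nonlytic real-time luminescence from viable cells read at 0, 8, 16, 24, 32 and 40 h.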
Assay [7] can be described thus: qHTS RealTime-Glo MT Cell Viability Assay in HEK293 cells - 8 hour (AID 1224887). Further: top concentration of the series differs between compounds; nearly all actives have a fitted effect of over 50% in size. The method in brief: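 Measured as luminescence from the same continuously cultured HEK293 wells at successive time points (0, 8, 16, 24, 32, 40 h) after compound addition. Reagent present from seeding; dosing at 5 h; incubation 37 C.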
A short description of assay [8]: A CellTox Green Cytotoxicity Assay to monitor cytotoxicity in HEK293 cells - 16 hour (AID 1224888). Further: nearly all actives have a fitted effect of over 35% in size. The gist of the method:
as §1

Assay [9] can be described thus: qHTS RealTime-Glo MT Cell Viability Assay in HepG2 cells - 0 hour (AID 1224889). Further: nearly all actives have a fitted effect of over 50% in size. The gist of the method: as §3
Assay [10] can be described thus: A CellTox Green Cytotoxicity Assay to monitor cytotoxicity in HepG2 cells - 8 hour (AID 1224890). Further: nearly all actives have a fitted effect of over 45% in size. The method in brief: as §2
On the % scale 0 is the no-effect control and ±100 the full control effect.

Consider `CCCCCCCCCCCCCCCCCBr`, for which the cytotoxicity increase in [1] is -9.33% [at 15.8 µM]; in assay [3] it was -10.1% [at 15.8 µM]; in assay [4], -3.41% [at 15.8 µM]; in assay [10], -11.1% [at 15.8 µM]. In addition, the cytotoxicity in assay [2] was -6.85% [at 15.8 µM]. Moreover, the activity change, negative = cytotoxic in [5] was -3.91% [at 15.8 µM]. Moreover, the values for the activity change, negative = cytotoxicity in assay [6], in assay [7] and in [9] were -0.166% [at 15.8 µM], 2.84% [at 15.8 µM] and -6.2% [at 15.8 µM], respectively. Besides, the activity change in assay [8] is -5.91% [at 15.8 µM, stronger effect = higher value].
On to `CC(C)CCCCCCOC(=O)c1ccc(C(=O)OCCCCCCC(C)C)c(C(=O)OCCCCCCC(C)C)c1`, for which the Potency entry in assay [1], in assay [2], in assay [3], in [4], in assay [5] and in assay [6] was “inactive” in each case. For the same compound, the Potency result in assay [7], in assay [8], in assay [9] and in assay [10] was “inactive” each time.
`O=C(Cl)c1c(Cl)cccc1Cl`: the Potency result in assay [1], in assay [2], in [3], in [4], in [5] and in [6] was “inactive” in each case. Besides, the Potency entry in assay [7], in assay [8], in assay [9] and in [10] was “inactive” each time.
In the case of `O=C(/C=C/c1ccc(O)c(O)c1)O[C@@H]1C[C@](O)(C(=O)O)C[C@@H](O)[C@H]1O`, the Potency entry in assay [1], in assay [2], in [3], in assay [4], in [5] and in [6] was “inactive” in each case. The Potency entry in assay [7], in [8], in assay [9] and in assay [10] was “inactive” each time.
For the compound `CC(O)C1CCCCC1` (stereo not drawn), the Potency result in assay [1], in assay [2], in assay [3], in assay [4], in assay [5] and in [6] was “inactive” each time. Further, the Potency result in assay [7], in assay [8], in [9] and in assay [10] was “inactive” throughout.
For the compound `CCOc1nc2cccc(C(=O)O)c2n1Cc1ccc(-c2ccccc2-c2nn[nH]n2)cc1`, the Potency result in assay [1], in assay [2], in [3], in [4], in assay [5] and in assay [6] was “inactive” each time. Further, the Potency entry in [7], in assay [8], in [9] and in assay [10] was “inactive” throughout.
Turning to `Cc1ccc(C)o1`, the Potency entry in assay [1], in assay [2], in assay [3], in assay [4], in assay [5] and in assay [6] was “inactive” throughout. Moreover, the Potency entry in assay [7], in [8], in assay [9] and in assay [10] was “inactive” each time.
As to `O=C(O)Cc1sc(-c2ccccc2)nc1-c1ccc(Cl)cc1`, the Potency entry in [1], in assay [2], in assay [3], in assay [4], in [5] and in assay [6] was “inactive” each time. Further, the Potency entry in [7], in [8], in assay [9] and in assay [10] was “inactive” throughout.
As to `CCc1nn(C2CCCCC2)c2cc(C3(C#N)CCC(C(=O)O)CC3)ccc12` (stereo not drawn), the Potency entry in [1], in [2], in assay [3], in [4], in [5] and in assay [6] was “inactive” throughout. The Potency result in assay [7], in assay [8], in [9] and in assay [10] was “inactive” in each case.
In the case of `COC(=O)CSc1cc(N=c2sc(=O)n3n2CCCC3)c(F)cc1Cl`, the Potency result in [1], in assay [2], in [3], in assay [4], in [5] and in assay [6] was “inactive” throughout. The Potency result in [7], in assay [9] and in assay [10] was “inactive” in each case.
As to `CCCCCCc1ccc(N)cc1`, the Potency entry in [1], in assay [2], in assay [4], in assay [5], in assay [6] and in assay [8] was “inactive” throughout. Further, the Potency entry in assay [9] was “inactive”. Also, the Potency in assay [3] was 49 µM (active).
Turning to `COc1ccc([C@@H]2Sc3ccccc3N(CCN(C)C)C(=O)[C@@H]2OC(C)=O)cc1`, the Potency entry in assay [1], in [2], in assay [3], in [4], in assay [5] and in assay [6] was “inactive” in each case. Further, the Potency result in assay [8], in [9] and in assay [10] was “inactive” in each case.
For the compound `CC(C)NCC(O)c1cc(O)cc(O)c1` (stereo not drawn), the Potency entry in assay [1], in assay [2], in assay [3], in assay [4], in [5] and in assay [6] was “inactive” throughout. Also, the Potency result in [8], in assay [9] and in [10] was “inactive” throughout.
With `CC1=CCC(C(C)C)C=C1` (stereo not drawn), the Potency entry in assay [1], in assay [2], in [3], in assay [4], in assay [5] and in assay [6] was “inactive” each time. Also, the Potency result in [8] and in [9] was “inactive” each time.
As for `CNS(=O)(=O)Cc1ccc2[nH]cc(CCN(C)C)c2c1`, the Potency result in assay [1], in assay [2], in [3], in assay [4], in assay [5] and in [6] was “inactive” each time. Besides, the Potency result in assay [7], in assay [8], in assay [9] and in [10] was “inactive” in each case.
Regarding `CCCc1ccccc1`, the Potency result in assay [1], in assay [2], in [3], in assay [4], in assay [5] and in assay [6] was “inactive” each time. For the same compound, the Potency result in assay [8] and in [9] was “inactive” throughout.
As for `CCCCC(CC)(CO)CO`, the Potency result in assay [1], in [2], in [3], in assay [4], in assay [5] and in assay [6] was “inactive” throughout. In addition, the Potency result in assay [7], in assay [8], in [9] and in [10] was “inactive” in each case.
On to `CCCC(=O)OCC`, for which the Potency result in [1], in [2], in assay [3], in assay [4], in assay [5] and in assay [6] was “inactive” each time. Further, the Potency result in [8], in assay [9] and in [10] was “inactive” each time.
As to `Cc1c(Cn2ccnc2)c2ccccc2n1CCC(=O)O`, the Potency result in assay [1], in assay [2], in assay [3], in assay [4], in assay [5] and in assay [6] was “inactive” throughout. For the same compound, the Potency result in assay [7], in [8], in assay [9] and in assay [10] was “inactive” in each case.
Turning to `CC(C)NCC(O)COc1ccc(CC(N)=O)cc1` (stereo not drawn), the Potency entry in assay [1], in assay [2], in assay [3], in assay [4], in assay [5] and in assay [6] was “inactive” throughout. Further, the Potency result in assay [7], in assay [8], in [9] and in [10] was “inactive” each time.
For the compound `O=C(O)Cc1cc(I)c(Oc2ccc(O)c(I)c2)c(I)c1`, the Potency entry in [1], in assay [2], in assay [3], in [4], in [5] and in [6] was “inactive” each time. Also, the Potency entry in assay [7], in assay [8] and in assay [10] was “inactive” in each case.
Consider `N#Cc1cc2ccccc2c2ccccc12`, for which the Potency result in [1], in [2], in [3], in assay [4], in assay [5] and in assay [6] was “inactive” in each case. The Potency entry in [7], in assay [8], in assay [9] and in [10] was “inactive” throughout.
`c1ccc(CNCc2ccccc2)cc1`: the Potency entry in assay [1], in [2], in assay [3], in assay [4], in assay [5] and in [6] was “inactive” in each case. Further, the Potency result in assay [8], in [9] and in [10] was “inactive” throughout.
